Screening data from PubChem BioAssay.
Shown are actives, neighbours in structure and some others; about 2.4% of the full set was active somewhere.
Pol iota inh: blocks human DNA polymerase iota activity. Potency, µM (doses to about 115 µM), for the others: at the highest dose activity, negative = inhibition, actives largely listed as inhibitors. actives 1% (n = 390,000). Pol iota fluorescent replication assay, 10 min. Q9UNA4; further: potency means the concentration at half of the fitted maximal effect
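Fluorescent replication assay read twice, at 0 min and 10 min after adding 50 nM (final) substrate. Enzyme (10 nM) and compounds were first incubated 15 min at room temperature; enzyme-free buffer wells were negative controls.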
Pol kappa inh-1: blocks human DNA polymerase kappa activity | purified Pol kappa, fluorescent DNA synthesis assay, 10 min | actives 0.53% (n = 400,000) | AID 588579 | Potency, µM (doses to about 107 µM), for inactives: at the highest dose activity, negative = inhibition, hits mostly inhibitors; further: potency means the concentration at half of the fitted maximal effect; on the % scale 0 is the no-effect control and ±100 the full control effect
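Kinetic fluorescence screen: compound preincubated 15 min RT with 10 nM enzyme; 50 nM substrate (final) initiates; reads at 0/10 min.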
POLB inh: inhibitors of human DNA polymerase beta. P06746. Pol beta primer extension/strand displacement, fluorescence kinetic. Potency, µM (highest dose often 114 µM), for inactives: at the top dose activity change, negative = inhibition, most hits filed as inhibitors. actives 1.3% (n = 340,000); further: potency means the concentration at half of the fitted maximal effect; on the % scale 0 is the no-effect control and ±100 the full control effect
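10 nM enzyme + cpd, 15 min RT; start with substrate 50 nM final; read 0 min and after 10 min RT. Corrected, normalized data; 4-parameter Hill curve fit.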
L3MBTL1 block: blocks human L3MBTL1; Q9Y468; AlphaScreen L3MBTL1–H3K9me1 peptide binding; Potency, µM (series often up to 57.1 µM), inactives show top-dose activity, negative = inhibition, actives largely listed as inhibitors; actives 0.66% (n = 230,000); further: potency means the concentration at half of the fitted maximal effect; on the % scale 0 is the no-effect control and ±100 the full control effect; nearly all actives have a fitted effect of over 60% in size
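Displacement of a biotinylated histone H3(1-15) peptide monomethylated at Lys9 (75 nM) from L3MBTL1 (50 nM) was measured by AlphaScreen after a 30 min room-temperature compound incubation; cefsulodin titration served as intraplate control.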
Pol eta inh-1: DNA polymerase eta (human) inhibition. Q9Y253. recombinant Pol eta, fluorescent DNA replication assay. Potency, µM (highest dose often 114 µM), for the others: at the highest dose activity change, negative = inhibition, actives largely listed as inhibitors. actives 1.2% (n = 390,000). AID 588591; further: potency means the concentration at half of the fitted maximal effect; on the % scale 0 is the no-effect control and ±100 the full control effect
Target sequence (Q9Y253 whole entry, looked up): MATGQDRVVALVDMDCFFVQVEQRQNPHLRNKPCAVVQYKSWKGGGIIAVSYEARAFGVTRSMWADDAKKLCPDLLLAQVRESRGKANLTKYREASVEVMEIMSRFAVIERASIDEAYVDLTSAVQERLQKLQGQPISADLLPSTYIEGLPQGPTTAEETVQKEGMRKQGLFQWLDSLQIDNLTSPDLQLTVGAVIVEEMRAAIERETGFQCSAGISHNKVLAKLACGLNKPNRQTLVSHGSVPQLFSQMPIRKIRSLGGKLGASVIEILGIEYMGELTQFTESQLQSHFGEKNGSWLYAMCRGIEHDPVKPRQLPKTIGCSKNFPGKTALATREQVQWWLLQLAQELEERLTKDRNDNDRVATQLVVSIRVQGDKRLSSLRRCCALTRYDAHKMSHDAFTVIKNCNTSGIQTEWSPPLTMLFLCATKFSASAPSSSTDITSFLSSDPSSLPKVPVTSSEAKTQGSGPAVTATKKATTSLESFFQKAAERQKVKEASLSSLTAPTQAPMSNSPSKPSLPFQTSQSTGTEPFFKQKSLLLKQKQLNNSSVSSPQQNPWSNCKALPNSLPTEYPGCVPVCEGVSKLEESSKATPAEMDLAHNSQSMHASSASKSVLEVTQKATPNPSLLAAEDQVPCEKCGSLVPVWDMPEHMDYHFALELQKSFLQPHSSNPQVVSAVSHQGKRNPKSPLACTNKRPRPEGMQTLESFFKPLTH
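Pol eta at 10 nM preincubated with compounds 15 min at room temperature; reaction started with fluorescent substrate (50 nM final) and read kinetically at 0 and 10 min.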
PGK validate: blocks T. brucei phosphoglycerate kinase | Potency, µM (titrated, usually from 57.5 µM), inactives show top-dose activity change, negative = inhibition, most hits filed as inhibitors | TbPGK coupled GAPDH assay, Kinase-Glo luminescence | shares compounds with Pol kappa inh-1 | actives 79% (n = 500); further: potency means the concentration at half of the fitted maximal effect; on the % scale 0 is the no-effect control and ±100 the full control effect; nearly all actives have a fitted effect of over 65% in size
POLI cherry-pick: Human Pol iota inhibitor confirmatory assay | Potency, µM, usual class: inhibitors | shares compounds with Pol kappa inh-1 | actives 77% (n = 1,500) | Pol iota primer extension, TAMRA/BHQ fluorescence; further: potency means the concentration at half of the fitted maximal effect
GALK confirm: galactokinase (human) inhibition, confirmation | actives 70% (n = 150) | purified GALK, Kinase-Glo ATP depletion luminescence | shares compounds with Pol eta inh-1 | Potency, µM (highest dose often 115 µM), inactives show at the top dose activity, negative = inhibition, actives largely listed as inhibitors
GALK redox cs: generates H2O2 by redox cycling, flagging GALK artifacts | shares compounds with Pol eta inh-1 | Phenol red-HRP H2O2 redox cycling, absorbance 600 nm | Potency, µM (top dose mostly 115 µM), for the others: at the highest dose activity change, negative = H2O2 signal, actives largely listed as inhibitors | actives 40% (n = 150) | AID 2035
HEK293 tox: reduces HEK-293 cell viability in GALK counter-screen | shares compounds with Pol eta inh-1 | HEK-293 viability, ATP luminescence (CellTiter-Glo), 24/48 h | Potency, µM (doses to about 46.1 µM), for inactives: top-dose activity change, negative = cytotoxicity, hits mostly inhibitors | actives 10% (n = 170); further: potency means the concentration at half of the fitted maximal effect; on the % scale 0 is the no-effect control and ±100 the full control effect
Pol kappa inh-2: confirmation of human DNA polymerase kappa inhibitors; shares compounds with Pol eta inh-1; purified Pol-kappa, fluorescent strand-displacement substrate; Potency, µM, usual class: inhibitors; actives 76% (n = 920); AID 720501; further: potency means the concentration at half of the fitted maximal effect
Pol eta inh-2: confirmation of human DNA polymerase eta inhibitors. shares compounds with Pol eta inh-1. Pol eta primer extension, TAMRA/BHQ fluorescence, 10 min. Potency, µM, usual class: inhibitors. actives 64% (n = 2,600); further: potency means the concentration at half of the fitted maximal effect
An asterisk follows results filed as active; ? = inconclusive; . = no result given; [ ] = remark or other dose. The call rests on the fitted dose curve; in most records, active means well fitted curve in the direction sought with a large enough effect; inconclusive means small, poorly fitted or top-dose-only effect, or another doubt; inactive means no such curve, though single readings can be large; an effect the other way counts as inactive or inconclusive.

SMILES	Pol iota inh	Pol kappa inh-1	POLB inh	L3MBTL1 block	Pol eta inh-1	POLI cherry-pick	Pol eta inh-2	others
Cc1ccc(SC2=C(N(C)C)C(=O)c3ccccc3C2=O)cc1	20µM*	-19%	.	.	8.9µM*	?	76*
O=C(O)C1Oc2ccccc2C1c1ccccc1 (configuration not stated)	13%	-2%	.	.	-6%	.	.
O=C(O)CCNc1ccc(NCCC(=O)O)c2c1C(=O)c1ccccc1C2=O	13µM*	22µM*	13µM*	.	4.5µM*	19*	11*	PGK validate=16µM*
N#CC1=C(N)CCC1	26%	12%	.	.	.	.	.
Cc1ccc(C=C2C(=O)c3ccccc3C2=O)o1	22µM*	?	14µM*	?	13µM*	47*	48*	Pol kappa inh-2=42*
COc1ccc(C(=O)c2sc3nc(-c4ccccc4)ccc3c2N)cc1OC	?	?	13µM*	11%	?	?	67*
CC1CCC2(C1)N=C(Nc1nc3ccccc3o1)NC1=C2C(=O)CCC1 (configuration not stated)	.	.	.	.	.	.	.	HEK293 tox=?
O=C(O)c1ccc2c(c1)C(=O)/C(=C\c1ccco1)C2=O	6.3µM*	8.9µM*	2.2µM*	3.2µM*	3.5µM*	30*	8.5*	Pol kappa inh-2=2.7*
CCNc1ccc2noc3c2c1C(=O)c1ccccc1-3	28µM*	25µM*	20µM*	?	?	75*	76*	Pol kappa inh-2=67*
CCN(CC)S(=O)(=O)c1ccc2[nH]cc(C(=O)NC3CC3)c(=O)c2c1	-1%	-5%	24%	.	-16%	.	.
O=c1[nH]c(Nc2nc3ccccc3o2)nc2c1CCCC2	6%	-6%	2%	4%	-1%	.	.
O=C(COC(=O)c1n[nH]c2ccccc12)NC(=O)NC1CCCC1	-2%	-1%	15%	.	4%	.	.
O=C1N/C(=C/c2cccn2-c2ccccc2)C(=O)N1Cc1ccc(F)cc1	30%	-2%	-12%	1%	3%	.	.
Cc1cc2c(n1-c1ccc(C(=O)NCCc3ccc(Cl)cc3)cc1)CCCC2	13%	-3%	0%	.	-10%	.	.
CCOc1ccc(-c2ccc(SC)nn2)cc1	133%	-7%	13%	?	-16%	.	.	PGK validate=8.2µM*
O=c1[nH]c(=O)c2nc3c4ccccc4c4ccccc4c3nc2[nH]1	87%	-25%	?	9%	28µM*	19*	.	Pol kappa inh-2=9.5*
O=S(=O)(Nc1ccc(-c2ccc(N3CCCC3)nn2)cc1)c1cccc(C(F)(F)F)c1	-18%	-10%[60.1 µM]	-10%	.	-4%	.	.
CC1=C(C(N)=O)C(c2cccs2)n2nc(-c3cccc(Cl)c3)nc2N1 (configuration not stated)	0%	-22%	38%	-5%	3%	.	.	GALK confirm=?;GALK redox cs=5%;HEK293 tox=12%
CC(=O)OC1CCC2(C)C3CC(=O)C4(C)C(CC5OC6(CCC(C)CO6)C(C)C54)C3CC[C@H]2C1 (some centres not stated)	.	-3%[60.1 µM]	.	.	.	.	.
COc1cccc2c1C(=O)c1c(O)c3c(c(O)c1C2=O)CC(O)(C(C)=O)CC3OC1CC(O)C(O)C(C)O1 (configuration not stated)	45µM*	?	.	.	25µM*	24*	34*	Pol kappa inh-2=75*
O=C(O)c1ccc2nc(-c3ccco3)c(-c3ccco3)nc2c1	?	22µM*	3.5µM*	2.2µM*	3.5µM*	4.7*	3.8*
COc1ccc(C(CC(=O)N2CCCC2)c2c(OC)cc(OC)c3c(-c4ccccc4)cc(=O)oc23)cc1 (configuration not stated)	71µM*	79µM*	35µM*	.	?	34*	76*
O=C(CCOc1ccccc1)NO	13%	3%	.	.	.	.	.
c1ccc(Nc2nc3ccccc3o2)cc1	-2%[58.9 µM]	-10%	0%	.	-20%	.	.
Cc1[nH][nH]c(=O)c1C(c1ccc(-c2ccccc2C(=O)O)o1)c1c(C)[nH][nH]c1=O	10µM*	?	10µM*	32µM*	11µM*	47*	27*	GALK confirm=-11%;GALK redox cs=6.7µM*;HEK293 tox=6%
SMILES	Pol iota inh	Pol kappa inh-1	POLB inh	L3MBTL1 block	Pol eta inh-1	POLI cherry-pick	Pol eta inh-2	others
CC1=C(C(=O)O)N2C(=O)C(NC(=O)c3ccn(C)n3)C2SC1 (configuration not stated)	-2%	-14%	?	4%	-17%	.	.
Nc1c(C(=O)Nc2ccc(Br)cc2)sc2nc(-c3ccco3)ccc12	5%	-8%	-26%	1%	-5%	.	.
O=C(O)C1Oc2cc3ccccc3cc2O1	28µM*	-98%	7.9µM*	.	18µM*	75*	48*	Pol kappa inh-2=8.4*
CCOC(=O)c1ccc(N/N=C/c2cc(Br)cc([N+](=O)[O-])c2O)cc1	100%	1%	-27%	?	25µM*	67*	?
O=C1/C(=C/c2ccc(O)c(O)c2)Oc2cc(O)ccc21	?	28µM*	-30%	.	20µM*	24*	34*
C1=C\CCC2(OCCO2)C2(CC/1)OCCO2	.	.	.	.	-19%	.	.
Cc1cccc(-n2c(C)nnc2SCC(=O)NC(C)c2ccco2)c1 (configuration not stated)	?	-11%	.	.	.	.	.
COc1cccc(NS(=O)(=O)c2ccc3c(c2)C2C=CCC2C(c2ccc(C(=O)O)cc2)N3)c1 (configuration not stated)	20µM*	16µM*	?	10µM*	3.2µM*	38*	27*
